TRHR ag: TRH receptor (human) agonism; P34981; TRHR cells, calcium flux fluo-8, FDSS agonist mode; activation, % at 2 µM; 360,000 tested, 0.18% active; further: 0% is about no effect
Target sequence (P34981 whole entry, looked up): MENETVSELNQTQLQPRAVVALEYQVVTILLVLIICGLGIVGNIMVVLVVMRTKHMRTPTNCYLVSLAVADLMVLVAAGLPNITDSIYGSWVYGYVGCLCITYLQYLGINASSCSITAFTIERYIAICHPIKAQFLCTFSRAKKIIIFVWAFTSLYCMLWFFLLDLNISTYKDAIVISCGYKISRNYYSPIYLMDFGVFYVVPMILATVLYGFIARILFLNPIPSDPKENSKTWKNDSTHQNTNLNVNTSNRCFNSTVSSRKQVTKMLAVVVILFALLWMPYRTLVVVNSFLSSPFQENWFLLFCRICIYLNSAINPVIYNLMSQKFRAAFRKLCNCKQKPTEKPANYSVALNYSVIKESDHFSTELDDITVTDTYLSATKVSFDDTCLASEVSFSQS
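TRHR-expressing cells, plated overnight in medium with 10% serum, were loaded with fluo-8 calcium dye at room temperature. After a 10 s baseline, library compound was pin-added and calcium release was recorded kinetically (ex 480/em 530) as agonist response.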
D1 antag: antagonists of human D1 dopamine receptor. P21728. HEK293 TREx D1 cells, calcium flux, dopamine EC80; active compounds read low. activity change, negative = inhibition, % at 10 µM. 360,000 tested, 3.2% active; in the data active means activity change below about -30%; further: on the % scale 0 is the no-effect control and ±100 the full control effect
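Tetracycline-induced HEK293 Trex D1 cells, force-coupled to calcium, dye-loaded; compounds added and read 180 s, then EC80 dopamine added and calcium flux tracked kinetically another 180 s.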
D1 PAM: enhances dopamine response at the human D1 receptor; P21728; HEK293 TREx D1 cells, calcium flux, dopamine EC20 potentiation; potentiation, % at 10 µM; 360,000 tested, 0.036% active; in the data active means potentiation above about 30%; further: 0% is about no effect
TRHR enhancer: allosteric enhancers of human TRH receptor | P34981 | TRHR cells, fluo-8 calcium fluorescence, EC20 TRH enhancement | enhancement, % at 2 µM | 360,000 tested, 0.66% active; in the data active means enhancement above about 30%; further: 0% is about no effect
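TRHR-expressing cells loaded with fluo-8 calcium dye were read kinetically (ex 480/em 530) during compound addition, then stimulated with an EC20 of TRH (10 nM final). Enhancement of the Gq-mediated intracellular calcium response was scored.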
D1 agonist: human D1 receptor agonism; activation, % at 2 µM; HEK293 T-REx D1 cells, calcium flux, agonist mode; AID 504660; 360,000 tested, 1% active; P21728; further: 0% is about no effect
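Inducible HEK293 T-REx D1 cells, force-coupled to calcium signalling, were plated at 4000 cells/well with tetracycline and held overnight at 30 C. After no-wash calcium dye loading, compound-evoked calcium rise over 180 s flagged agonists.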
Starred values were filed as active, the others as inactive. Rows were chosen to be rich in hits. Some 4.7% of all compounds tested hit in one or more screens of this group. Unless noted, no stated cut-off is given here; in the data, active means activation above about 30%; inactive means the rest.

Screening O=C(c1ccccc1)N(Cc1ccccc1)Cc1ccccc1 returned TRHR ag 1, D1 antag -13, D1 PAM -9, TRHR enhancer -7 and D1 agonist 1.
CS(=O)(=O)N(CC(=O)Nc1cccc([N+](=O)[O-])c1)c1cccc(F)c1 was read as TRHR ag 1, D1 antag 7, D1 PAM -2, TRHR enhancer 0 and D1 agonist 3.
Screening Cc1ccc(NC(=O)N2CCC(c3nc4c(nnn4Cc4cccc(Cl)c4)c(=O)[nH]3)CC2)cc1 returned TRHR ag 1, D1 antag -47*, D1 PAM -8, TRHR enhancer 2 and D1 agonist 4.
CC/C(=C(\c1ccc(O)cc1)c1ccc(OCCN(C)C)cc1)c1ccccc1 was read as TRHR ag 1, D1 antag 9, D1 PAM -2, TRHR enhancer 8 and D1 agonist 15.
`COc1ccc(-n2c(=O)[nH]cc(C(=O)N3CCCc4ccccc43)c2=O)cc1` gave TRHR ag -1, D1 antag -31*, D1 PAM -3, TRHR enhancer 0 and D1 agonist 2.
For Cc1ccc(-n2cc(-c3ccccc3)c3c(=O)[nH]cnc32)cc1 the results were TRHR ag 0, D1 antag -66*, D1 PAM -19, TRHR enhancer -5 and D1 agonist 1.
For Cc1ccc(OCCCc2c(C)n[nH]c2C)cc1 the results were TRHR ag 0, D1 antag -19, D1 PAM -5, TRHR enhancer -3 and D1 agonist 4.
Screening N#CC1=C(N)SC(N)=C(C#N)C1CCC1CCCCC1 returned TRHR ag 5, D1 antag -27, D1 PAM -8, TRHR enhancer -3 and D1 agonist 43*.
Screening Cc1nc2nc(CNC(=O)OC(C)(C)C)nn2c(C)c1CCC(=O)NCc1ccccc1Cl returned TRHR ag 0, D1 antag 2, D1 PAM 1, TRHR enhancer -6 and D1 agonist 1.
`CCCn1c(=O)c2c(nc3n2CCCN3CCc2ccc(OC)c(OC)c2)n(C)c1=O` gave TRHR ag 0, D1 antag -13, D1 PAM -9, TRHR enhancer -6 and D1 agonist 2.
`Cc1cccc(NC(=O)c2sc3nc4c(c(-c5cccs5)c3c2N)CN(C)CC4)c1` gave TRHR ag 1, D1 antag -40*, D1 PAM -22, TRHR enhancer 13 and D1 agonist 2.
`CCCN1CCN(CCCNC(=O)CN2C(=O)c3cccnc3Oc3ccc(Cl)cc32)CC1` gave TRHR ag -1, D1 antag -3, D1 PAM 3, TRHR enhancer 2 and D1 agonist 6.
O=C(NCc1c(Cl)cccc1Cl)c1ccc2nnsc2c1 was read as TRHR ag -1, D1 antag -44*, D1 PAM -2, TRHR enhancer -3 and D1 agonist 1.
CCC1CCCCN1CCCNC(=O)CCC(=O)N1CCOc2ccccc21 (stereo not drawn) was read as TRHR ag 0, D1 antag -30*, D1 PAM 0, TRHR enhancer 4 and D1 agonist 5.
Screening Cc1ccc(-c2nc(S(=O)(=O)c3ccc(C)cc3)c(SCC(=O)Nc3ccc(F)cc3)o2)cc1 returned TRHR ag 1, D1 antag -61*, D1 PAM 0, TRHR enhancer -1 and D1 agonist 3.
`CCCCN1C(=O)/C(=C/C=C2\N(C)c3ccccc3C2(C)C)SC1=S` gave TRHR ag 29, D1 antag -14, D1 PAM 0, TRHR enhancer -6 and D1 agonist 67*.
Cc1ccc(CC(CC(=O)O)C(=O)Nc2ccc(Cl)cc2)cc1 (stereo not drawn) was read as TRHR ag 0, D1 antag -2, D1 PAM -5, TRHR enhancer -7 and D1 agonist 7.
Screening CCC(CC)C(=O)NCCc1ccc(S(N)(=O)=O)cc1 returned TRHR ag 1, D1 antag -42*, D1 PAM -3, TRHR enhancer 1 and D1 agonist 1.
Cc1nn(CC(=O)NCCN2CCCCCC2)c(=O)c2nn(-c3ccccc3)c(C)c12 was read as TRHR ag 0, D1 antag 13, D1 PAM 2, TRHR enhancer -2 and D1 agonist 5.
Screening COc1ccc(C2=C/C(=C\c3ccccc3OC(C)=O)C(=O)O2)cc1 returned TRHR ag 19, D1 antag -10, D1 PAM 2, TRHR enhancer -1 and D1 agonist 54*.
CC(C)(C)C(=O)Cn1ncc(Cl)c(Cl)c1=O was read as TRHR ag 0, D1 antag 5, D1 PAM -1, TRHR enhancer 32* and D1 agonist 11.
`COc1cc(CNCCc2ccc(F)cc2)ccc1OCc1ccc(Cl)nc1` gave TRHR ag 6, D1 antag -40*, D1 PAM -21, TRHR enhancer 6 and D1 agonist 92*.
For Cc1ccc(OCC(=O)NNC(=S)NC(=O)c2ccc(Br)o2)c(C)c1 the results were TRHR ag -2, D1 antag -13, D1 PAM 2, TRHR enhancer 3 and D1 agonist 41*.
`O=C(Cc1cccc(C(F)(F)F)c1)NCc1cccc(Cl)c1` gave TRHR ag -1, D1 antag -19, D1 PAM -10, TRHR enhancer -9 and D1 agonist 2.
CC(C)OP(=O)(OC(C)C)C(NC(=O)c1ccccc1Br)C(N)=O (stereo not drawn) was read as TRHR ag -1, D1 antag -22, D1 PAM -2, TRHR enhancer 32* and D1 agonist 2.
Cc1oc(-c2cccc(Br)c2)nc1Cn1c(=O)cc(-c2ccccc2)c2c(C)nn(C)c21 was read as TRHR ag 0, D1 antag 12, D1 PAM -2, TRHR enhancer 10 and D1 agonist 1.
`CCc1ccc2[nH]c(=O)c(CN(Cc3ccccc3)Cc3nnnn3Cc3ccco3)cc2c1` gave TRHR ag 1, D1 antag 7, D1 PAM 3, TRHR enhancer -1 and D1 agonist 5.
`CCc1cccc(NC(=O)CCc2c(C)nc3c(c2C)c(=O)n(C)c(=O)n3C)c1` gave TRHR ag 1, D1 antag 4, D1 PAM -3, TRHR enhancer -5 and D1 agonist 2.
`CN1CCN(/N=C/c2nc(-c3ccccc3)n3ccccc23)CC1` gave TRHR ag 0, D1 antag -1, D1 PAM -6, TRHR enhancer 2 and D1 agonist -1.
For Nc1cc2c(cc1C(=O)c1ccccc1)OCCO2 the results were TRHR ag 0, D1 antag 11, D1 PAM 8, TRHR enhancer 2 and D1 agonist 0.
CCc1ccc(OCC(=O)Nc2cc3oc4ccccc4c3cc2OC)c(Br)c1 was read as TRHR ag -1, D1 antag 10, D1 PAM -2, TRHR enhancer 12 and D1 agonist 1.
